LYPLA1 inh: LYPLA1 (human) inhibition in PME1 counter-screen; O75608; inhibition, % at 5.9 µM; 320,000 tested, 0.16% active; recombinant LYPLA1, FP-Rh probe fluorescence polarization; AID 2174;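 active means inhibition above the mean of all tested compounds plus 3 SD, set per campaign, cut at about 14% in these data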;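 further: inhibitors block serine hydrolase probe labeling of LYPLA1 so polarization falls; 0% = enzyme with DMSO and 100% = wells lacking LYPLA1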
Target sequence (O75608 whole entry, looked up): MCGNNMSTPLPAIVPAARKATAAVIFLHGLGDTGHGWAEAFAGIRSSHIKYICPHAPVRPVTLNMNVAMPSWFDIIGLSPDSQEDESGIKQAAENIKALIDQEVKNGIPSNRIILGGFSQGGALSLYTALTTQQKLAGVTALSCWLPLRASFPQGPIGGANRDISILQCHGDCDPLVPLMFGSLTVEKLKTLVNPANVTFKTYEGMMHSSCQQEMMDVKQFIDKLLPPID
Fam108B inh: blocks mouse Fam108B hydrolase in RBBP9 counter-screen | recombinant Fam108B, FP-Rh probe fluorescence polarization | inhibition, % at 9.51 µM | 300,000 tested, 0.33% active | AID 1947;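 active means inhibition above the screen mean inhibition plus 3 SD, computed separately per campaign, cut at about 18% in these data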;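 further: inhibitors lower polarization as less probe binds the enzyme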
PP1 inh: blocks human PP1-alpha phosphatase, a PP5 counter-screen. purified PP1alpha, OMFP fluorescence. inhibition, % at 6.7 µM. 320,000 tested, 0.9% active. AID 2235;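 active means inhibition above the mean inhibition of all tested compounds plus 3 SD, computed separately for each screening campaign, cut at about 15% in these data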
Target sequence (P62136 whole entry, looked up): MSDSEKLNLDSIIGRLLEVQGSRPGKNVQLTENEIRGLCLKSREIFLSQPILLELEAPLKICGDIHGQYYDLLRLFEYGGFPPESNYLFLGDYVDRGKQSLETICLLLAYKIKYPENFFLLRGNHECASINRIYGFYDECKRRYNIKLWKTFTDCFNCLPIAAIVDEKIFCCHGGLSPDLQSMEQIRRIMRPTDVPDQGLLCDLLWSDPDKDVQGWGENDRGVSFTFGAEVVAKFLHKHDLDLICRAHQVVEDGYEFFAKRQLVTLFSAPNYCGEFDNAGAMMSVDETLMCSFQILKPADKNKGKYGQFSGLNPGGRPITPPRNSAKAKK
PP5 inh: inhibitors of human protein phosphatase 5 (PP5) | inhibition, % at 6.7 µM | 320,000 tested, 0.18% active | purified PP5c, OMFP substrate fluorescence;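 active means inhibition above the campaign's mean inhibition across all tested compounds plus 3 SD, cut at about 9.5% in these data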;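 further: 0% = DMSO only and 100% = 100 µM cantharidin control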
LYPLA2 inh: LYPLA2 (human) inhibition in PME1 counter-screen | inhibition, % at 5.9 µM | recombinant LYPLA2, FP-Rh probe fluorescence polarization | O95372 | 320,000 tested, 0.38% active;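 active means inhibition above the screen-wide mean plus 3 SD, limit set per campaign, cut at about 26% in these data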;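 further: 0% = LYPLA2 with DMSO and 100% = wells lacking LYPLA2 enzyme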
PME-1 inh: PME-1 (human) inhibition. recombinant PME-1, FP-Rh probe fluorescence polarization. inhibition, % at 5.9 µM. 320,000 tested, 0.53% active;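 active means inhibition above the campaign mean of all compounds plus 3 SD, cut at about 26% in these data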;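 further: competitive labeling of PME-1 active site by serine hydrolase directed probe; 0% = PME-1 with DMSO and 100% = wells lacking PME-1 enzyme; inhibitors block probe labeling so polarization falls and inhibition rises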
PP1 confirm: confirmation of human PP1 phosphatase inhibitors; shares compounds with PP1 inh; 1,900 tested, 52% active; inhibition, % at 6.7 µM; purified PP1alpha, OMFP substrate fluorescence;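 active means mean PP1 inhibition above a set limit taken from the earlier primary screen, cut at about 15% in these data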
PP5 inh counter: inhibits human PP5 phosphatase in PP1 counter-screen. inhibition, % at 6.7 µM. 1,900 tested, 4% active. purified PP5c, OMFP fluorescence. shares compounds with PP1 inh. AID 2360;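 active means mean PP5 inhibition over triplicate wells above about 9.5% taken from the earlier PP1 screen, limit read from the data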
The depositor's hits bear a star. Compounds with a hit are over-represented: about 1.8% of the library has one in this group of screens.

O=C1CC(N2C(=O)/C(=C/C=C/c3ccccc3)SC2=S)C(=O)N1c1ccccc1 (stereo unspecified) was read as LYPLA1 inh -22, Fam108B inh -4, PP1 inh 24*, PP5 inh -7, LYPLA2 inh -25, PME-1 inh -37, PP1 confirm 8 and PP5 inh counter -2.
For O=C(Nc1ccccc1N1CCN(C(=O)c2ccc(Cl)cc2)CC1)c1cc(Br)ccc1Cl the results were LYPLA1 inh -4, Fam108B inh -6, PP1 inh 18*, PP5 inh 0, LYPLA2 inh -12, PME-1 inh 23, PP1 confirm 9 and PP5 inh counter -3.
`O=C(Nc1nc(-c2ccccn2)cs1)c1ccc(F)c(S(=O)(=O)N2CCOCC2)c1` gave LYPLA1 inh -5, PP1 inh 30*, PP5 inh 7, LYPLA2 inh -7, PME-1 inh 1, PP1 confirm 37* and PP5 inh counter 2.
For COCCNC(=O)[C@@H]1CCCN1C(=O)C1CCN(S(=O)(=O)c2ccc(C)cc2)CC1 the results were LYPLA1 inh 1, Fam108B inh 3, PP1 inh -3, PP5 inh 2, LYPLA2 inh 6 and PME-1 inh 0.
Screening O=C(CC1CC2CCC1C2)Nc1nc(-c2ccccn2)cs1 (stereo unspecified) returned LYPLA1 inh 1, Fam108B inh 4, PP1 inh 40*, PP5 inh 6, LYPLA2 inh -1, PME-1 inh -5, PP1 confirm 41* and PP5 inh counter -3.
CCCc1cc(=O)[nH]c(SCC(=O)N(CCOC)c2c(N)n(Cc3ccccc3)c(=O)[nH]c2=O)n1 was read as LYPLA1 inh 2, Fam108B inh 5, PP1 inh 2, PP5 inh -1, LYPLA2 inh 2 and PME-1 inh 4.
Screening Cc1cccc(C)c1NC(=O)c1cccc(N2C(=O)C3CCC(C)CC3C2=O)c1 (stereo unspecified) returned LYPLA1 inh -3, Fam108B inh 7, PP1 inh -7, PP5 inh 2, LYPLA2 inh 2 and PME-1 inh -1.
Screening Cc1ccc(-n2c(C)cc(C(=O)COC(=O)c3ccc[nH]c3=O)c2C)cc1C returned LYPLA1 inh 1, Fam108B inh 5, PP1 inh 21*, PP5 inh 0, LYPLA2 inh -1, PME-1 inh 1, PP1 confirm 16* and PP5 inh counter -5.
`CCCCCCCCCCCCCCCC[N+](C)(C)CC` gave LYPLA1 inh 2, Fam108B inh 5, PP1 inh 20*, PP5 inh 3, LYPLA2 inh 6, PME-1 inh -5, PP1 confirm -11 and PP5 inh counter 2.
`COc1cnc(-c2ccccn2)nc1Sc1ccc(C)cc1` gave LYPLA1 inh -3, Fam108B inh 5, PP1 inh 48*, PP5 inh 6, LYPLA2 inh -6, PME-1 inh 3, PP1 confirm 51* and PP5 inh counter -2.
COc1ccc(CN2c3cc(S(=O)(=O)N4CCOCC4)ccc3N3CCCC32)cc1 (stereo unspecified) was read as LYPLA1 inh 1, Fam108B inh 4, PP1 inh -4, PP5 inh 3, LYPLA2 inh 4 and PME-1 inh -1.
`COc1cc2c(cc1NC(=S)Nc1cccc3ccccc13)oc1ccccc12` gave LYPLA1 inh -3, Fam108B inh 14, PP1 inh 5, PP5 inh 1, LYPLA2 inh 6 and PME-1 inh 22.
For Cc1cc(C)n(-c2nc(Nc3ccccc3C)nc(-n3nc(C)cc3C)n2)n1 the results were LYPLA1 inh -3, Fam108B inh 4, PP1 inh 36*, PP5 inh 4, LYPLA2 inh -1, PME-1 inh 5, PP1 confirm 38* and PP5 inh counter -2.
Screening CN(CC1CCCO1)S(=O)(=O)c1ccc(C(=O)Nc2nc(-c3ccccn3)cs2)cc1 (stereo unspecified) returned LYPLA1 inh -8, Fam108B inh -1, PP1 inh 29*, PP5 inh 1, LYPLA2 inh -3, PME-1 inh -6, PP1 confirm 28* and PP5 inh counter -3.
Cc1ccc(C(=O)Nc2ccc3c(c2)C(=O)N(CC2CCCO2)C3=O)cc1 (stereo unspecified) was read as LYPLA1 inh -1, Fam108B inh 1, PP1 inh 1, PP5 inh -1, LYPLA2 inh -3 and PME-1 inh -9.
Screening CCCCCCSc1cc(-c2nc3cnccn3c2NCc2ccccc2)ccc1OC returned LYPLA1 inh -3, Fam108B inh 5, PP1 inh 18*, PP5 inh -3, LYPLA2 inh -7, PME-1 inh 1, PP1 confirm 8 and PP5 inh counter 0.
Cn1cccc1-c1cc(C(=O)N/N=C/c2cc(Br)ccc2O)[nH]n1 was read as LYPLA1 inh -20, Fam108B inh 0, PP1 inh 21*, PP5 inh 1, LYPLA2 inh -21, PME-1 inh 4, PP1 confirm 22* and PP5 inh counter -4.
Screening Cc1c(NC(=O)CSc2nc(N)cc(N)n2)c(=O)n(-c2ccccc2)n1C returned LYPLA1 inh 2, PP1 inh -2, PP5 inh 2, LYPLA2 inh 7 and PME-1 inh 8.
For CC(=O)Nc1c(I)c(C(=O)N[C@H]2C(O)O[C@H](CO)[C@@H](O)[C@@H]2O)c(I)c(N(C)C(C)=O)c1I (stereo partly specified) the results were LYPLA1 inh -2, Fam108B inh -2, PP1 inh 1, PP5 inh -3, LYPLA2 inh -1 and PME-1 inh 2.
COc1ccc(CNS(=O)(=O)c2csc(C(N)=O)c2)cc1OC was read as LYPLA1 inh -5, Fam108B inh 1, PP1 inh -7, PP5 inh -4, LYPLA2 inh -5 and PME-1 inh -3.
For Cc1csc(SC(C)C(=O)Nc2ccccc2C)n1 (stereo unspecified) the results were LYPLA1 inh 0, PP1 inh -4, PP5 inh 0, LYPLA2 inh 2 and PME-1 inh -1.
`CCc1cc(=O)n2[nH]c(-c3ccccc3)c(-c3ccccc3)c2n1` gave LYPLA1 inh -3, Fam108B inh -3, PP1 inh 22*, PP5 inh 2, LYPLA2 inh -2, PME-1 inh -2, PP1 confirm 21* and PP5 inh counter -1.
FC(F)(F)Oc1ccc(Nc2nc(N3CCOCC3)nc(N3CCOCC3)n2)cc1 was read as LYPLA1 inh 0, Fam108B inh 2, PP1 inh -4, PP5 inh 1, LYPLA2 inh -5 and PME-1 inh -5.
N=c1c(C(=O)NC2CCCCC2)cc2c(=O)n3ccccc3nc2n1CCc1ccccc1 was read as LYPLA1 inh -2, Fam108B inh 2, PP1 inh 0, PP5 inh 2, LYPLA2 inh -4 and PME-1 inh 4.
